Publication PMC12136788
Positions count from the first letter of the chain named. In all, about 24,000 sequences were measured (“enrichment r”: median about 0.99, highest 2% from about 3.7 on). This excerpt belongs to a sample that is enriched for the highest values.

T1: UNK ZnF1-3 (human, UniProt Q9C0B0 31-174)
T1 sequence: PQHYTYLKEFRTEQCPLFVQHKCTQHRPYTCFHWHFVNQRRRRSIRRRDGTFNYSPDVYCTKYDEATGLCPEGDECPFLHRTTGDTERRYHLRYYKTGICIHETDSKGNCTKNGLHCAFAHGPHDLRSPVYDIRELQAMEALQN

B1: chr2:42509997:42509998:+_ENSG00000143924_ENST00000318522|hu_mus|hu_hu_hu_mus_True|28_48 (ssRNA)
RNA: GGGAGUUCUACAGUCCGACGAUCUCGCUGAGUCCUCUCCUCAUAAUUAAACAGGACUACCACUGAGGCGAUAAAAUAAACUAUCUCCCCGGUCGGAAGCAGGUAUACAUUAGCUCUACAGUCCUUUCCUCGAUAACCGUAUACCAACAGAGGAUUGAGCAUCA
B2: chr3:108363203:108363204:-_ENSMUSG00000068732_ENSMUST00000090546|mus_hu|FALSE|FALSE (ssRNA)
RNA: GGGAGUUCUACAGUCCGACGAUCCCAGGUUUUGAGACGAGGUACUUUCUUGAAGUAGGCACAGGUGCAAACAAAGAGCAAACCAAACACCAGAAUCCCAUCCAAGGAGUACACGUUCGUCAUGGCGGCUGGCCCUGGACCUGGCAACAGAGGAUUGAGCAUCA
B3: chr2:216981417:216981418:+_ENSG00000079246_ENST00000392132|hu_hu|hu_hu_hu_mus_True|48_58 (ssRNA)
RNA: GGGAGUUCUACAGUCCGACGAUCCUGAUACUGGUCCUUGCCAGCAAGGGCAUUAUCAGUGCCAUCUGUGCCAUAGAGGACUAAAGCAAUCUCAUCCUUGCUCUCCGAAAAUACCUGUCGUUGGACAAACAUAGUCAUCACUUUCAACAGAGGAUUGAGCAUCA
B4: 91404753_91404873_2338_CDS_ENSG00000122482_ENST00000337393|human|control|control (ssRNA)
RNA: GGGAGUUCUACAGUCCGACGAUCAGGUUUUUGGUCAACGCUGCUUUUAAUUGUAACAUUCUUAUGAGGAGAGCUGUUUUGAUUGCACAUGUUUACACCUGAUUGGGCAAUGCUUUUCCGAGCUUUCUGUAUUCUGUGUGGCCGCAACAGAGGAUUGAGCAUCA
B5: chr2:153593888:153593889:+_ENSMUSG00000027479_ENSMUST00000028981|mus_hu|FALSE|FALSE (ssRNA)
RNA: GGGAGUUCUACAGUCCGACGAUCAGUAGUGGGUGAGACACAUUUUGCAGAAUCCUGCCAAACAAAGGAACUGAAUAGGCUGUGGGCAAAGCAAAUGAGGGAGAGUUAAGGAAUGAAGUAUUUUAAAUAUUAAUAAUUAAUUCACAACAGAGGAUUGAGCAUCA
B6: 77768493_77775406_9844_CDS_ENSG00000091656_ENST00000521891|human|control|control (ssRNA)
RNA: GGGAGUUCUACAGUCCGACGAUCACUGCUGAGAGACAGGGCAGGAGACGAAGUAGCUGAAGUAGGAAACCCAAGCAUGCCUGCACCGGGAGGUGUUAAAGUGUUUGAAUUUUGUGGAAAUCCCGGCAAGGAGGAUGGACCGUUCAACAGAGGAUUGAGCAUCA
B7: chr2:153593888:153593889:+_ENSMUSG00000027479_ENSMUST00000028981|mus_mus|FALSE|FALSE (ssRNA)
RNA: GGGAGUUCUACAGUCCGACGAUCCUCAGUAGUGGGUAACACAUUUUGCAGAGUUCGCCAAACAAAGGAAUUGAAUAGGCUAUGGGUAAAGCAAUUGAGGGAGAAUUAAGGAAUGAAGUAUUUUAAAUAUUAAUAUUUCAGUCACAACAGAGGAUUGAGCAUCA
B8: chr6:39351226:39351227:-_ENSMUSG00000029922_ENSMUST00000031985|mus_hu|FALSE|FALSE (ssRNA)
RNA: GGGAGUUCUACAGUCCGACGAUCGACAAAGUUAGAUGUGAUCCGGCAUUCUGGGCAGGACUUUAUGAUCUUGCUCUCAAAUUGCUUAGCACUCCUCCACUUGCGAAUGCACUUGAGACAGUAGGUGUGGUUGCAGUUGGAGAGCAACAGAGGAUUGAGCAUCA
B9: chr3:54535082:54535083:-_ENSMUSG00000027752_ENSMUST00000029316|mus_mus|FALSE|FALSE (ssRNA)
RNA: GGGAGUUCUACAGUCCGACGAUCGCAGGCAUCCAAAAUGUUCCCAUCGUAGUCUAGACAAAUGAGGUCACAGUAUAGAACCCAAGCAAGCUUGCCUGGAGAAAUGCAUAAAUCCUCUUUCUUAAUCACCUGUGAGUUGUCAACCAACAGAGGAUUGAGCAUCA
B10: chr4:144447494:144447495:+_ENSG00000153147_ENST00000283131|hu_hu|motif|central (ssRNA)
RNA: GGGAGUUCUACAGUCCGACGAUCCCAGUUGUGUAAUGUAGACUUAGGAACCAAAACCAUAUGAGGCCCAGGAAUGUUUCGGUAAUGUUUCAUGUACCCAAGAAGAGAAAUUGUUUGAAGAGUCUUUCCUAGGCCCAUUUCAUCCAACAGAGGAUUGAGCAUCA
B11: 18505133_18505253_973_CDS_ENSG00000101310_ENST00000262544|human|control|control (ssRNA)
RNA: GGGAGUUCUACAGUCCGACGAUCUUCACAGCUUAGCUCAUGAACCUGCACCAUCCUUCCAAAUGUGAUCAGACCCACCAGAGCAUCUGGAGGAAGAAGACUCAGGGACAUCUGCAGGGACUCUUUGAGUGCUUGAAGGUCAUCCAACAGAGGAUUGAGCAUCA
B12: chr4:99801976:99801977:-_ENSG00000151247_ENST00000280892|hu_hu|motif|central (ssRNA)
RNA: GGGAGUUCUACAGUCCGACGAUCAACACAUUUAUGGAUUCUGGGGAUGUGUACUGUAAUUCUUUGAUUGGGAUAGUGGAAACUCGGGCCAAAAAAAAAAAAAAAAAUGAACACAGAAGUACAAGACAAAGGCGAAUGAGACUUCAACAGAGGAUUGAGCAUCA
B13: chr2:69570450:69570451:+_ENSMUSG00000042133_ENSMUST00000090858|mus_hu|FALSE|FALSE (ssRNA)
RNA: GGGAGUUCUACAGUCCGACGAUCACAAAGACAACGAAAGUUCUCGCAUGUUUUGGGGCACACAUCAGAAAAUAAUUCAAAGACAACUCUUCCAGCAGGUUGAUUGUUAAUGGCAAUGUCAAAAAAACAUCGAGGACGUUGAACCAACAGAGGAUUGAGCAUCA
B14: chr7:116176368:116176369:+_ENSMUSG00000031028_ENSMUST00000033341|mus_hu|FALSE|FALSE (ssRNA)
RNA: GGGAGUUCUACAGUCCGACGAUCAGACACACACAUACACAGACGGACACAGAGCACCUUGGAGCCAGAAGGAAAGGAAAGCUAGACUUGGAGAAGAGUUGGGGAAGUGAACUUCACCACUCUGCAGAAUUGUUCUGGGGCAGACAACAGAGGAUUGAGCAUCA
B15: chr4:124323795:124323796:+_ENSG00000164056_ENST00000339241|hu_hu|motif|central (ssRNA)
RNA: GGGAGUUCUACAGUCCGACGAUCCCAUGAGUUAGACCUUGGCAACAGGGGAAGAGAAGGUGGGAAACAGGGAAAAAUUCGGAAGAAAACAAAAACAAAAACAAAAACAAAAAACAGCCACAACUUGAAAGCUAAAAGUUCAGGCAACAGAGGAUUGAGCAUCA
B16: chr7:135839593:135839594:+_ENSMUSG00000042105_ENSMUST00000151237|mus_hu|FALSE|FALSE (ssRNA)
RNA: GGGAGUUCUACAGUCCGACGAUCAGAAUCAGUCACUUCAACAGAGUAAAGCUCUAAAGACACCAGACGAACCAAUACUUGUUGGAAUAUGCCAUACAACUUUCUUACUGUGGGGAUUACAGGGGCAGCCCUGGUUCUGUGUGGCAACAGAGGAUUGAGCAUCA
B17: 36153137_36166621_529_CDS_ENSG00000145604_ENST00000274255|human|control|control (ssRNA)
RNA: GGGAGUUCUACAGUCCGACGAUCCGCUAGGCGAUACCACCUCUUACAAACACCAGAGACCUUUAGCAGCUCAGGGAGGCACAGACAGGAAAAGAUUCCCAAGAGCAGCUCAUCCGGAAGGGAGUCCCAUGAAACACCUGGAAACAACAGAGGAUUGAGCAUCA
B18: chr4:124323795:124323796:+_ENSG00000164056_ENST00000339241|hu_hu|FALSE|FALSE (ssRNA)
RNA: B15 RNA with G80U, G81A
B19: chrX:7701523:7701524:-_ENSMUSG00000031166_ENSMUST00000033506|mus_mus|FALSE|FALSE (ssRNA)
RNA: GGGAGUUCUACAGUCCGACGAUCCAGGCAAGUGUGGGGUCCACCCAAACAGUAGCUGCCAAUGUUGGGGAGUUUGACAACCUAACCUGGUGAAAGCCCCGUGGUUGAACUUAACAUUCUGCACCUAAUUUCCCUACUGCUGUCCAACAGAGGAUUGAGCAUCA
B20: chr11:75578338:75578339:+_ENSMUSG00000020849_ENSMUST00000067664|perfect_dup|motif|central (ssRNA)
RNA: GGGAGUUCUACAGUCCGACGAUCAAAGGGGAGGGGAGAAAAAAAAAAAAGAAAAAGAAAGAAAAACAACAGGGCAGGAACCGGAAUUCUGAGACCAAAUGUGAAAGUCAAAUUUGGUGGUUCUCAGUGACAAUGGGGAACUUCCAACAGAGGAUUGAGCAUCA
B21: chr11:75578338:75578339:+_ENSMUSG00000020849_ENSMUST00000067664|perfect_dup|FALSE|FALSE (ssRNA)
RNA: B20 RNA with G82U, G83A
B22: chr15:103023242:103023243:-_ENSMUSG00000009575_ENSMUST00000118152|mus_hu|FALSE|FALSE (ssRNA)
RNA: GGGAGUUCUACAGUCCGACGAUCAACAUCUGAACUAGCAGCUUUGAUGAGGGGUGGGGGGCAGAAAAUUUGCCGAGUCACUAAGUAGUUCCAGUCUUGGAGACAGCUCAGUGAGGACCAAAGCCUGUGUGUCAGGCUUAAACUCAACAGAGGAUUGAGCAUCA

These binders were tested against T1, UNK ZnF1-3 (assay: nsRBNS (natural sequence RNA bind-n-seq); RBNS binding buffer (assumed for nsRBNS): 25 mM Tris pH 7.5, 150 mM KCl, 3 mM MgCl2, 0.01% Triton X-100, 500 ug/ml BSA, 20 U/ml SUPERase-In, 4 C; UNK is unkempt and MSI1 is Musashi-1; names of the RNAs are library labels; protein concentration not given here; high values mean tight binding).
For B1, the binding signal was 1.03 enrichment R. In the case of B2, the binding signal is reported as 1.56 enrichment R. B3 showed a binding signal of 0.722 enrichment R. In the case of B4, the binding signal is reported as 0.646 enrichment R. With B5 the binding signal was 4.38 enrichment R. With B6 the binding signal was 1.52 enrichment R. Work on B7 yielded a binding signal of 2.24 enrichment R. For B8, the binding signal was 0.754 enrichment R. Binder B9 has a binding signal of 1.32 enrichment R. With B10 the binding signal was 1 enrichment R. With B11 the binding signal was 1.32 enrichment R. B12 gave a binding signal of 3.29 enrichment R. With B13 the binding signal was 1.49 enrichment R. In the case of B14, the binding signal is reported as 3.99 enrichment R. In the case of B15, the binding signal is reported as 3.58 enrichment R. B16 showed a binding signal of 1.69 enrichment R. In the case of B17, the binding signal is reported as 1.46 enrichment R. Work on B18 yielded a binding signal of 4.13 enrichment R. B19 was tested, and the binding signal was 1.26 enrichment R. Binder B20 has a binding signal of 5.06 enrichment R. Binder B21 has a binding signal of 4.7 enrichment R. For B22, the binding signal was 1.22 enrichment R.
